{"source": "PubChem BioAssay (NCATS)", "note": "Inconclusive results are not listed. Where a call stands in place of a potency, no number is given. Activity calls are given as the source filed them. Calls come from the whole dose curve; tested in HEK293 reporter line."}
{"assay": "qHTS for Inhibitors of the Functional Ribonucleoprotein Complex (vRNP) of Lassa (LASV) Arenavirus: LASV Primary Screen - GLuc reporter signal (AID 1347082); note: nearly all actives have a fitted effect of over 60% in size", "details": "LASV minigenome vRNP, Gaussia luciferase reporter; series mostly up to 57.5 µM"}
{"smiles": "CN(C)[C@@H]1C(=O)C(C(N)=O)=C(O)[C@@]2(O)C(=O)C3=C(O)c4c(O)cccc4C[C@H]3C[C@@H]12", "Potency": "inactive"}
{"smiles": "CCCOC(=O)c1ccccc1", "Potency": "inactive"}
{"smiles": "CN(C)CCN1CCN(c2cccc(Cl)c2)C1=O", "Potency": "inactive"}
{"smiles": "Cc1ccc(Nc2nccc(N(C)c3ccc4c(C)n(C)nc4c3)n2)cc1S(N)(=O)=O", "Potency": "inactive"}
{"smiles": "O=C(O)[C@@H](O)[C@H](O)[C@H](O)[C@@H](O)C(=O)O", "Potency": "inactive"}
{"smiles": "Nc1c(I)cc(I)c(C(=O)N(CCC(=O)O)c2ccccc2)c1I", "Potency": "inactive"}
{"smiles": "C/C=C1\\[C@H]2C=C(C)C[C@]1(N)c1ccc(=O)[nH]c1C2", "Potency": "inactive"}
{"smiles": "Cc1cn([C@@H]2O[C@H](CO)[C@@H](O)[C@H]2F)c(=O)[nH]c1=O", "Potency": "inactive"}
{"smiles": "CC1CC(OC(=O)c2ccccc2O)CC(C)(C)C1", "note": "(stereo not given)", "Potency": "inactive"}
{"smiles": "CCOC(=O)c1ccccc1O", "Potency": "inactive"}
{"smiles": "COC(=O)c1ccccc1C(=O)c1ccc(OCCN2CCCCC2)cc1", "Potency": "inactive"}
{"smiles": "COP(=O)(OC)OC(c1ccc(Cl)cc1)P(=O)(OC)OC", "note": "(stereo not given)", "Potency": "inactive"}
{"smiles": "Cc1cc2nc3c(=O)[nH]c(=O)nc-3n(C[C@H](O)[C@H](O)[C@H](O)CO)c2cc1C", "Potency": "inactive"}
{"smiles": "Cc1ccc(C(C)C)cc2c(C)ccc1-2", "Potency": "inactive"}
{"smiles": "COc1ccc(C2CNC(=O)C2)cc1OC1CCCC1", "note": "(stereo not given)", "Potency": "inactive"}
{"smiles": "CC(C)CCCC(C)NCCC(C)C", "note": "(stereo not given)", "Potency": "inactive"}
{"smiles": "O=C(CCN1CCC(c2ccccc2)C1)c1ccc2c(c1)OCCO2", "note": "(stereo not given)", "Potency": "inactive"}
{"assay": "qHTS for Inhibitors of the Functional Ribonucleoprotein Complex (vRNP) of Lassa (LASV) Arenavirus: Viability assay - alamar blue signal for LASV Primary Screen (AID 1347083); note: nearly all actives have a fitted effect of over 80% in size", "details": "cell viability, alamar blue fluorescence (LASV minigenome counter-screen); series mostly up to 57.5 µM"}
{"smiles": "Nc1ccc(C(=O)O)cc1", "Potency": "inactive"}
{"smiles": "O=C1c2c(O)cccc2Cc2cccc(O)c21", "Potency": "inactive"}
{"smiles": "CC(=O)c1ccc(S(=O)(=O)NC(=O)NC2CCCCC2)cc1", "Potency": "inactive"}
{"smiles": "CC(C)[N+](C)(C)CC(O)COc1cccc2ccccc12", "note": "(stereo not given)", "Potency": "inactive"}
{"smiles": "Nc1ccc(C(=O)OCC(O)CO)cc1", "note": "(stereo not given)", "Potency": "inactive"}
{"smiles": "COc1ccnc(CS(=O)c2nc3ccc(OC(F)F)cc3[nH]2)c1OC", "note": "(stereo not given)", "Potency": "inactive"}
{"smiles": "CC(=O)N(CC(O)CO)c1c(I)c(C(=O)NCC(O)CO)c(I)c(C(=O)NCC(O)CO)c1I", "note": "(stereo not given)", "Potency": "inactive"}
{"smiles": "Cc1ccc(S(=O)(=O)NC(=O)NC2CCCCC2)cc1", "Potency": "inactive"}
{"smiles": "Cc1ccc(C(=O)C(=O)O)cc1C", "Potency": "inactive"}
{"smiles": "CC(=O)c1ccc(OCC(=O)N2CCCCC2)cc1", "Potency": "inactive"}
{"smiles": "CCCC(=O)O[C@]1(C(=O)COC(=O)CC)CC[C@H]2[C@@H]3CCC4=CC(=O)CC[C@]4(C)[C@H]3[C@@H](O)C[C@@]21C", "Potency": "inactive"}
{"smiles": "COCCc1ccccn1", "Potency": "inactive"}
{"smiles": "CCOC(=O)C1=C[C@@H](OC(CC)CC)[C@H](NC(C)=O)[C@@H](N)C1", "Potency": "inactive"}
{"smiles": "Cc1ccccc1OCC(O)CO", "note": "(stereo not given)", "Potency": "inactive"}
{"smiles": "O=C(O)Cc1cn(-c2ccccc2)nc1-c1ccc(Cl)cc1", "Potency": "inactive"}
{"smiles": "COC(=O)C1=C(C)NC(C)=C(C(=O)OCC(C)=O)C1c1ccccc1[N+](=O)[O-]", "note": "(stereo not given)", "Potency": "inactive"}
{"smiles": "Nc1ccc(C(=O)O)c(O)c1", "Potency": "inactive"}
{"smiles": "CC(CCc1ccc2c(c1)OCO2)NN", "note": "(stereo not given)", "Potency": "inactive"}
{"smiles": "O=C(O)[C@H](O)c1ccccc1", "Potency": "inactive"}
{"smiles": "CCN(CC)CCNC(=O)c1cc(S(C)(=O)=O)ccc1OC", "Potency": "inactive"}
{"smiles": "CCOCCn1c(C2CCN(CCc3ccc(C(C)(C)C(=O)O)cc3)CC2)nc2ccccc21", "Potency": "inactive"}
{"smiles": "CN(C)[C@@H]1C(=O)C(C(N)=O)=C(O)[C@@]2(O)C(=O)C3=C(O)c4c(O)cccc4C[C@H]3C[C@@H]12", "Potency": "inactive"}
{"smiles": "CCCOC(=O)c1ccccc1", "Potency": "inactive"}
{"smiles": "CN(C)CCN1CCN(c2cccc(Cl)c2)C1=O", "Potency": "inactive"}
{"smiles": "Cc1ccc(Nc2nccc(N(C)c3ccc4c(C)n(C)nc4c3)n2)cc1S(N)(=O)=O", "Potency": "inactive"}
{"smiles": "O=C(O)[C@@H](O)[C@H](O)[C@H](O)[C@@H](O)C(=O)O", "Potency": "inactive"}
{"smiles": "Nc1c(I)cc(I)c(C(=O)N(CCC(=O)O)c2ccccc2)c1I", "Potency": "inactive"}
{"smiles": "C/C=C1\\[C@H]2C=C(C)C[C@]1(N)c1ccc(=O)[nH]c1C2", "Potency": "inactive"}
{"smiles": "Cc1cn([C@@H]2O[C@H](CO)[C@@H](O)[C@H]2F)c(=O)[nH]c1=O", "Potency": "inactive"}
{"smiles": "CC1CC(OC(=O)c2ccccc2O)CC(C)(C)C1", "note": "(stereo not given)", "Potency": "inactive"}
{"smiles": "CCOC(=O)c1ccccc1O", "Potency": "inactive"}
{"smiles": "COC(=O)c1ccccc1C(=O)c1ccc(OCCN2CCCCC2)cc1", "Potency": "inactive"}
{"smiles": "COP(=O)(OC)OC(c1ccc(Cl)cc1)P(=O)(OC)OC", "note": "(stereo not given)", "Potency": "inactive"}
{"smiles": "Cc1cc2nc3c(=O)[nH]c(=O)nc-3n(C[C@H](O)[C@H](O)[C@H](O)CO)c2cc1C", "Potency": "inactive"}
{"smiles": "Cc1ccc(C(C)C)cc2c(C)ccc1-2", "Potency": "inactive"}
{"smiles": "COc1ccc(C2CNC(=O)C2)cc1OC1CCCC1", "note": "(stereo not given)", "Potency": "inactive"}
{"smiles": "CC(C)CCCC(C)NCCC(C)C", "note": "(stereo not given)", "Potency": "inactive"}
{"smiles": "O=C(CCN1CCC(c2ccccc2)C1)c1ccc2c(c1)OCCO2", "note": "(stereo not given)", "Potency": "inactive"}
